# PubChem BioAssay (NCATS)
# Records with an inconclusive call do not appear. Where a call stands in place of a potency, no number is given. Calls of active or inactive are those of the source. Unless noted, calls come from the whole dose curve. Numbered stars: 1 amine (or outer) side, 2 acyl side, 3 side chain; on linkers, the order of the positions; unused ones are H or OH. Bridge positions count the residues as written; N and C are the ends. Square brackets hold non-standard residues; d marks the D form. Peptide text beside a SMILES is read from it. I, II: the chains in the order shown. Actinocin(9to1) = Cc1c2oc3c(C)ccc(C(=O)[*:1])c3nc-2c(C(=O)[*:2])c(N)c1=O; NMeV = CN[C@H](C(=O)O)C(C)C; Sar = CNCC(=O)O
# How the values were obtained:
# [1] = Primary qHTS for Huh7 cytotoxicity: counterscreen for inhibitors of MERS-S pseudotyped particle cell entry (AID 1479147)
# [2] = Primary qHTS for Vero E6 cytotoxicity: counterscreen for inhibitors of SARS-S pseudo-typed particle cell entry (AID 1479150); note: potency is the fitted concentration of half-maximal effect
# [3] = Confirmatory qHTS for VERO E6 Cytotoxicity Assay: Counterscreen for SARS-CoV-2 CPE Assay (AID 1508605); note: series mostly up to about 20 µM; nearly all actives have a fitted effect of over 60% in size
# [4] = Confirmatory qHTS for activators (rescue) of SARS-CoV-2 Cytopathic Effect (CPE) (AID 1508606); note: potency is the fitted concentration of half-maximal effect; nearly all actives have a fitted effect of over 70% in size
# [5] = biological target: Calcium and integrin-binding protein 1 (Homo sapiens) (UniProt Q99828); experiment: Primary qHTS for Identification of Calcium Integrin Binding Protein 1 (CIB1) Competitor (AID 1508620; active = well fitted curve in the direction sought with a large enough effect; an effect the other way counts as inactive or inconclusive;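 note: GST tagged CIB1 binding a fluorescein labelled alphaIIb integrin peptide tracer; top concentration of the series differs between compounds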)
# Outline: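 Fluorescence polarization competition: GST-tagged CIB1 (1 uM final) preincubated with compound 15 min at room temperature, then FITC-labelled alphaIIb peptide (100 nM final) added. After 15 min at room temperature, polarization read at Ex 480/Em 540.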
# [6] = Primary qHTS for inhibitors of MERS-S pseudo-typed particle cell entry (AID 1479149); note: nearly all actives have a fitted effect of over 60% in size; note: potency is the fitted concentration of half-maximal effect
# [7] = Primary qHTS for inhibitors of La Crosse Virus (LACV) - induced cell death in SH-SY5Y cells (AID 1508616; active = well fitted curve in the direction sought with a large enough effect; an effect the other way counts as inactive or inconclusive;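 note: top concentration of the series differs between compounds; higher means more rescue of cells from virus-induced death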)
# Outline: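 Protection against LACV-induced cell death is scored in SH-SY5Y cells exposed to compounds and virus (0.01 MOI) for 6 days. Data normalized to virus-infected DMSO wells and virus-free DMSO wells.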
# [8] = biological target: Calcium and integrin-binding protein 1 (Homo sapiens) (UniProt Q99828); experiment: Validation qHTS for Identification of Calcium Integrin Binding protein 1 (CIB1) Competitor (AID 1508618; active = well fitted curve in the direction sought with a large enough effect; an effect the other way counts as inactive or inconclusive)
# Outline: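 CIB1-GST (1 uM final) incubated 15 min at room temperature with compounds (up to 114 uM), then FITC-labelled alphaIIb peptide (100 nM) added. FP read (Ex 480/Em 540) after 15 min, pH 7.4 buffer containing 5 mM CaCl2.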
# Chain of Calcium and integrin-binding protein 1 (Homo sapiens) (Q99828 whole entry, looked up): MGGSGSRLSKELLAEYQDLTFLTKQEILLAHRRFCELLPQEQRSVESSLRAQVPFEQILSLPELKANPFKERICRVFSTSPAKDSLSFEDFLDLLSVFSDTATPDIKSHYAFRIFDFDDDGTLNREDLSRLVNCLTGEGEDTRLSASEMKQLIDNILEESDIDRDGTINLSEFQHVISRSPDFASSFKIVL
structure (smiles),measurement,setting,value
COc1cc2c(cc1OC)C(=O)C(CC1CCN(Cc3ccccc3)CC1)C2 (stereo unspecified),Potency,[1],inactive
same,Potency,[2],inactive
COc1ccc2nc(S(=O)Cc3ncc(C)c(OC)c3C)[nH]c2c1 (stereo unspecified),Potency,[1],inactive
same,Potency,[2],inactive
Fc1ccc([C@@H]2CCNC[C@H]2COc2ccc3c(c2)OCO3)cc1,Potency,[1],inactive
same,Potency,[2],inactive
C[C@H]1c2cccc(O)c2C(O)=C2C(=O)[C@]3(O)C(O)=C(C(N)=O)C(=O)[C@@H](N(C)C)[C@@H]3[C@@H](O)[C@@H]21,Potency,[1],inactive
same,Potency,[2],inactive
CN(C)CCC=C1c2ccccc2C=Cc2ccccc21,Potency,[1],inactive
same,Potency,[2],inactive
same,Potency,[3],inactive
CCc1ccc(CCOc2ccc(CC3SC(=O)NC3=O)cc2)nc1 (stereo unspecified),Potency,[1],inactive
same,Potency,[2],inactive
CN(C)CCCN1c2ccccc2Sc2ccc(Cl)cc21,Potency,[1],inactive
same,Potency,[2],inactive
same,Potency,[4],11.2 µM (active)
COc1cc2nc(N3CCN(C(=O)C4COc5ccccc5O4)CC3)nc(N)c2cc1OC (stereo unspecified),Potency,[1],inactive
same,Potency,[2],inactive
same,Potency,[3],inactive
CCC(COC(=O)c1cc(OC)c(OC)c(OC)c1)(c1ccccc1)N(C)C (stereo unspecified),Potency,[1],inactive
same,Potency,[2],inactive
same,Potency,[5],inactive
CCN(CC)CCOC(=O)C1(C2CCCCC2)CCCCC1,Potency,[1],inactive
same,Potency,[2],inactive
CN(C)CCC=C1c2ccccc2CCc2ccccc21,Potency,[1],inactive
same,Potency,[2],inactive
same,Potency,[3],inactive
COc1ccccc1OCCNCC(O)COc1cccc2[nH]c3ccccc3c12 (stereo unspecified),Potency,[1],inactive
same,Potency,[2],inactive
same,Potency,[3],inactive
same,Potency,[4],10 µM (active)
COC1=CC(=O)C[C@@H](C)[C@]12Oc1c(Cl)c(OC)cc(OC)c1C2=O,Potency,[6],inactive
same,Potency,[2],inactive
CN1CCN(C(c2ccccc2)c2ccccc2)CC1,Potency,[1],inactive
same,Potency,[2],inactive
COc1ccc(OC)c(C(O)CNC(=O)CN)c1 (stereo unspecified),Potency,[1],inactive
same,Potency,[2],inactive
OCCN(CCO)c1nc(N2CCCCC2)c2nc(N(CCO)CCO)nc(N3CCCCC3)c2n1,Potency,[1],inactive
same,Potency,[2],inactive
CC(CN(C)C)CN1c2ccccc2CCc2ccccc21 (stereo unspecified),Potency,[1],inactive
same,Potency,[2],inactive
same,Potency,[3],inactive
Cn1c(CCCC(=O)O)nc2cc(N(CCCl)CCCl)ccc21,Potency,[1],inactive
same,Potency,[2],inactive
same,Potency,[7],inactive
same,Potency,[8],inactive
same,Potency,[5],inactive
CCC1=C[C@@H]2CN(C1)Cc1c([nH]c3ccccc13)[C@@](C(=O)OC)(c1cc3c(cc1OC)N(C)[C@H]1[C@@](O)(C(=O)OC)[C@H](OC(C)=O)[C@]4(CC)C=CCN5CC[C@]31[C@@H]54)C2,Potency,[6],3.16 µM (active)
OC(CCN1CCCC1)(c1ccccc1)C1CCCCC1 (stereo unspecified),Potency,[1],inactive
same,Potency,[2],inactive
Cc1ccc(O)c([C@H](CCN(C(C)C)C(C)C)c2ccccc2)c1,Potency,[1],inactive
same,Potency,[2],inactive
CN(C)CCc1ccc(O)cc1,Potency,[7],inactive
same,Potency,[5],inactive
COC[C@H]1OC(=O)c2coc3c2[C@@]1(C)C1=C(C3=O)C2CCC(=O)[C@@]2(C)C[C@H]1OC(C)=O (stereo partly specified),Potency,[7],inactive
same,Potency,[8],inactive
CSc1ccc2c(c1)N(CCC1CCCCN1C)c1ccccc1S2 (stereo unspecified),Potency,[2],inactive
"Cc1c2oc3c(C)ccc(C(=O)N[C@@H]4C(=O)N[C@H](C(C)C)C(=O)N5CCC[C@H]5C(=O)N(C)CC(=O)N(C)[C@@H](C(C)C)C(=O)O[C@@H]4C)c3nc-2c(C(=O)N[C@@H]2C(=O)N[C@H](C(C)C)C(=O)N3CCC[C@H]3C(=O)N(C)CC(=O)N(C)[C@@H](C(C)C)C(=O)O[C@@H]2C)c(N)c1=O (I: T[dV]P[Sar][NMeV] / II: T[dV]P[Sar][NMeV]; ester I:1-I:C, II:1-II:C; linker I:N-II:N via Actinocin(9to1))",Potency,[2],inactive
CC(=O)Oc1ccccc1C(=O)Nc1ncc([N+](=O)[O-])s1,Potency,[6],5.62 µM (active)
same,Potency,[2],28.2 µM (active)
same,Potency,[4],5.01 µM (active)
O=c1[nH]c2ccccc2n1CCCN1CCC(n2c(=O)[nH]c3cc(Cl)ccc32)CC1,Potency,[2],inactive
same,Potency,[7],inactive
same,Potency,[8],inactive
same,Potency,[5],inactive
CC(O)(CS(=O)(=O)c1ccc(F)cc1)C(=O)Nc1ccc(C#N)c(C(F)(F)F)c1 (stereo unspecified),Potency,[7],inactive
same,Potency,[8],inactive
same,Potency,[5],inactive
OCCN1CCN(CCCN2c3ccccc3Sc3ccc(C(F)(F)F)cc32)CC1,Potency,[2],inactive
O=C(CCCN1CCC(O)(c2ccc(Cl)cc2)CC1)c1ccc(F)cc1,Potency,[2],inactive
CCCN1CCC[C@@H]2Cc3[nH]ncc3C[C@H]21,Potency,[7],inactive
same,Potency,[8],inactive
same,Potency,[5],inactive
CCCNCC(O)COc1ccccc1C(=O)CCc1ccccc1 (stereo unspecified),Potency,[2],inactive
same,Potency,[3],inactive
CCC(C)n1ncn(-c2ccc(N3CCN(c4ccc(OC[C@H]5CO[C@](Cn6cncn6)(c6ccc(Cl)cc6Cl)O5)cc4)CC3)cc2)c1=O (stereo partly specified),Potency,[6],2.51 µM (active)
same,Potency,[2],inactive
c1ccc2c(c1)OCC(C1=NCCN1)O2 (stereo unspecified),Potency,[7],inactive
same,Potency,[8],inactive
same,Potency,[5],inactive
CNCCCC1c2ccccc2C=Cc2ccccc21,Potency,[2],inactive
same,Potency,[3],inactive
NP(N)(=O)NC(=O)c1ccc(F)cc1,Potency,[7],inactive
same,Potency,[5],inactive
CCOC(=O)C1(c2ccccc2)CCN(CCC(C#N)(c2ccccc2)c2ccccc2)CC1,Potency,[7],inactive
same,Potency,[5],inactive
CN1C(=S)CN=C(c2ccccc2)c2cc(Cl)ccc21,Potency,[7],inactive
same,Potency,[5],inactive
CC1(CN2CCC(n3c(=O)[nH]c4ccccc43)CC2)OCc2ccccc2-n2cccc21 (stereo unspecified),Potency,[3],inactive
CN(C)C(=O)C(CCN1CCC(O)(c2ccc(Cl)cc2)CC1)(c1ccccc1)c1ccccc1,Potency,[2],inactive
same,Potency,[3],inactive
O=C(O)C(=O)c1cn(Cc2ccccc2)c2ccc(-c3ccc(OC(F)(F)F)cc3)cc12,Potency,[3],inactive
same,Potency,[5],inactive
Fc1ccc(C(OCCN2CCN(CCCc3ccccc3)CC2)c2ccc(F)cc2)cc1,Potency,[7],inactive
same,Potency,[8],inactive
same,Potency,[5],inactive
